Results from ChEMBL document CHEMBL3988442, “University of Dundee, Small-Polar-MMV Screening Library” (2021).
Hit rate of the full screen: of about 48,000 compounds, about 13,000 (27%) showed an effect of 50% or more. The list shows a part of the results.

Each compound was assayed on Wolbachia pipientis (assay: Anti-Wolbachia Cell-Based Screen). Conditions: 5 µM.
Type: functional
Design: scale not given: in the data most compounds retested in dose-response had high values

| SMILES | Percent Effect |
| --- | --- |
| CN(C)CCNC(=O)Cn1cnc2cc(NC(=O)C3CC3)ccc21 | 109.1% |
| Cc1cc(C)n(Cc2cc(C(=O)N3CCCC3c3ccccn3)n[nH]2)n1 (centres undefined) | 101.3% |
| CC(CCc1ccc(O)cc1)NC1CCN(S(C)(=O)=O)CC1 (centres undefined) | 7.002% |
| Cn1cnnc1S(=O)(=O)Cc1cc(Cl)c2c(c1)OCCO2 | -9.232% |
| Cc1cc(C)c(CNC(=O)N2CCCC2c2ccc(F)cc2)c(=O)[nH]1 (centres undefined) | 86.68% |
| Cc1cnc(N2CCc3c(CN(C)Cc4ccco4)cncc3C2)nc1 | 78.05% |
| O=C(C1CCN(c2ncnc3cccc(F)c23)CC1)N1CCCC1 | -3.07% |
| O=C(NCC1(O)COCCN(Cc2cccc(O)c2)C1)c1cscn1 (centres undefined) | 117.5% |
| CC(C)NC(=O)CN1CCN(CC2CCOc3ccccc3C2)CC1 (centres undefined) | -2.637% |
| O=C(C1CCCO1)N1CCC2(CC1)COCCN2CC1CC1 (centres undefined) | 91.17% |
| CCOc1ccc(CC(CNC(=O)c2sccc2C)C(N)=O)cc1 (centres undefined) | 1.626% |
| CN(C)C(=O)N[C@@H]1CN(C2CCOCC2)[C@@H]2CCCO[C@@H]21.O=C(O)C(F)(F)F | -11.3% |
| Nc1nc2nc(C3CCN(C(=O)c4cscn4)C3)ccc2s1 (centres undefined) | 104% |
| Cc1ccc(-c2ncc(C(=O)N3CCC[C@H](N)C3)c(O)n2)cc1 | 4.793% |
| COc1cccc(-c2nc(CNCCCn3cccn3)cs2)c1 | 28.1% |
| COCC(=O)N1CCC(O)(CN2CCN(c3ccccc3)CC2)C1 (centres undefined) | 93.8% |
| Cc1cc(C(=O)NS(C)(=O)=O)ccc1I | 1.042% |
| Cc1nc(C2CCCN2C(=O)c2ccc(=O)n(C)n2)no1 (centres undefined) | 4.232% |
| COc1cc2ccn(CCCO)c(=O)c2cc1F | -13.96% |
| CC1(c2ccccc2)CCC(=O)N(CCN2CCOC2=O)C1 (centres undefined) | -0.3831% |
| Cc1cc2c(=O)n3c(nc2s1)CCN(Cc1cnn(C)c1C)CC3.Cl | -7.845% |
| CCc1nnc(CN2CCCCC2Cn2nc(C)nc2C)o1 (centres undefined) | 93.98% |

| SMILES | Percent Effect |
| --- | --- |
| Clc1cc(Cl)cc(CN2CCC(NCc3cc[nH]n3)CC2)c1 | 16.8% |
| CCOCC1CN(Cc2ccsc2)Cc2cnn(C)c21 (centres undefined) | 100.2% |
| CS(=O)(=O)N1CC[C@H]2O[C@H](C(=O)NCc3cccnc3)CC[C@H]21 | -7.533% |
| Cc1nc(N2CCN(C(=O)c3ccccc3)CC2)c2c(n1)c(C)nn2C | 38.43% |
| Cc1nc(CN2CCC3(CCN(Cc4nccn4C)CC3)C2=O)cs1.O=C(O)C(F)(F)F.O=C(O)C(F)(F)F | 106% |
| O=C(c1cscn1)N1CCC(Cn2cc(-c3ccsc3)nn2)CC1 | 2.039% |
| O=C(O)C(F)(F)F.O=C(O)C(F)(F)F.c1ccc(NCc2cn3c(n2)CN(Cc2cccs2)CC3)nc1 | 4.417% |
| Cc1ccc(C(=O)N2CC[C@H]3[C@H]2CCN3CC2CCOCC2)cc1F.O=C(O)C(F)(F)F | 1.153% |
| C[C@@H]1CN2C[C@H](O)CC2CN1Cc1ccc2nccnc2c1 (some centres undefined) | 113.8% |
| Cc1csc2c(=O)n(CCN3CCNCC3)cnc12 | -1.772% |
| CNCC(=O)N1CCC(c2cccc(Oc3ccccc3)n2)CC1 | 178.2% |
| Cc1ccc(CN2CCC3(CCCN3S(C)(=O)=O)CC2)s1.O=C(O)C(F)(F)F | -3.179% |
| Cc1cc2nc(CO[C@H]3CN(C4CCN(C)CC4)C[C@H]3F)[nH]c2cc1C | -19.54% |
| CC(=O)N1CCN(CCNS(=O)(=O)c2cc(F)cc(F)c2)CC1 | 102.1% |
| O=c1n(Cc2ccccn2)nc(C2CCNCC2)n1Cc1ccccc1 | -4.835% |
| CCOc1cccc(COC(=O)c2ccc(Cl)cn2)n1 | -10.12% |
| Cc1nc(NC(=O)c2c(-n3cnnn3)sc3c2CCC3)sc1C | 89.24% |
| CN(C)C1(CNc2nccc(-c3cnn(C)c3)n2)CCSC1 (centres undefined) | 0.386% |
| CC(Cn1cccn1)NC(=O)NCCCN1CCCCCC1=O (centres undefined) | -6.235% |
| CN(C)c1ccccc1C(=O)N1C[C@@H](CN2CCC(O)CC2)[C@@H](CO)C1 | -115.2% |
| CCS(=O)(=O)N1CCCC2(CCCC(=O)N2C)C1 (centres undefined) | -13.94% |
| CN1CCc2nc(N(C)C)nc(N3CCC(O)CC3)c2C1 | 12.64% |

| SMILES | Percent Effect |
| --- | --- |
| CC(C)N(C)Cc1n[nH]c2c1CCN(C(=O)c1cc[nH]n1)C2 | 93.85% |
| CC(=O)N1CCC(NS(=O)(=O)c2cccnc2)CC1 | 4.265% |
| CS(=O)(=O)N1C[C@@H]2CC[C@H](C1)N(C/C=C/c1ccc(F)cc1)C2 | -3.791% |
| O=C(c1cnc(-c2ccccn2)s1)N1CCCC(n2cccn2)C1 (centres undefined) | 116.5% |
| Cc1cc(-c2nccs2)nc(C2CCN(Cc3cccs3)CC2)n1 | 113.5% |
| N#Cc1ccccc1OCCN1CCC(C(=O)N2CCOCC2)CC1 | -3.937% |
| COCC(=O)N1CCN(C(C)C(=O)NC(C)C)CC1 (centres undefined) | 2.538% |
| Cc1nc(N2C[C@@H](CN3CCCN(C)CC3)[C@@H](CO)C2)c2sccc2n1 | 6.466% |
| Cc1cc(C)n(CC2CN(CCOc3cccc(C#N)c3)CCO2)n1 (centres undefined) | -7.515% |
| CCOc1cc(/C=C/c2ncc(C(=O)O)s2)cc(Cl)c1OC | 3.266% |
| O=C(Nc1cccs1)N1CC(c2nc(C3CC3)no2)C1 | 10.74% |
| CN(C)CCNC(=O)c1ccc(OC2CCN(CC3CC3)CC2)c(Cl)c1 | 3.166% |
| O=C1COc2ccc(S(=O)(=O)NCc3ccccc3)c3c2N1CCC3 | -7.83% |
| O=C(NCC1CC1)c1nc(COc2ccc3c(c2)OCO3)no1 | 5.191% |
| CCN1CCC(CC(=O)NCC(O)c2cccc(OC)c2)CC1 (centres undefined) | 5.929% |
| COc1cc(C(=O)NCCc2ccc(OC)c(OC)c2)on1 | -10.92% |
| Cn1cc(CN(CC2(O)CCNC2)C2CCCCC2)cn1 (centres undefined) | 118.9% |
| CCCc1nnc(N2CCN(c3ccccc3OCC)CC2)o1 | 99.15% |
| Cc1nc(NC(=O)OC(C)(C)C)sc1C(=O)O | 0.0995% |
| O=C1NC(c2ccccc2)=N[C@@]12CC[C@@H]1CN(Cc3ccco3)C[C@@H]12 | 9.656% |
| Cc1cc(NC(=O)C(C)N2CCN(c3nc(C)ns3)CC2)on1 (centres undefined) | 15.5% |
| CC(NC(=O)CCc1cccs1)c1nnc2n1CCC2 (centres undefined) | -2.805% |

| SMILES | Percent Effect |
| --- | --- |
| CN1CC(=O)N(c2cnn(C)c2)CC12CCN(C(=O)c1ccsc1)C2.O=C(O)C(F)(F)F (centres undefined) | -13.31% |
| Cc1nn(C)c2nc(-c3ccccn3)nc(NCCC3CCCN3C)c12 (centres undefined) | -7.173% |
| CN1CCc2ccc(NCc3cccs3)cc2C1=O | -3.883% |
| COc1cc(CNC(=O)Nc2nnc(C(C)C)s2)ccc1O | 0.367% |
| COCCNC(=O)NCCCOC1CCCc2ccccc21 (centres undefined) | -3.457% |
| O=C(O)C(F)(F)F.O=C(O)C(F)(F)F.c1ccc(CN2CCc3ncnc(C4CC4)c3CC2)nc1 | -2.713% |
| CN1CC(=O)N(c2cccc(F)c2)CC12CCN(Cc1nccs1)C2.O=C(O)C(F)(F)F.O=C(O)C(F)(F)F (centres undefined) | -3.054% |
| Cc1ccc([C@]2(O)CC[C@H]3CN(Cc4cc(C)c(O)c(C)c4)C[C@H]32)nc1.O=C(O)CC(O)(CC(=O)O)C(=O)O | -15.37% |
| c1cncc(N2CCOC3(CCCN(c4nncs4)C3)C2)c1 (centres undefined) | -20.57% |
| CC(C)Nc1nc2c(s1)C(=O)CN(C)C2 | 130.6% |
| Cc1cc(NC(=O)c2ccc(N3CCOCC3)c(F)c2)[nH]n1 | -5.615% |
| O=C(CN1CCOC(Cn2cccn2)C1)NCc1cccs1 (centres undefined) | 2.249% |
| O=C(O)C(F)(F)F.O=C(c1ccc(O)cc1)N1C[C@@H]2CCN(c3cccnc3)C[C@@H]2C1 | 9.269% |
| CCn1c(=O)c2cc(S(N)(=O)=O)ccc2n(CC)c1=O | 133.6% |
| c1csc(-c2nc(CNC3CCc4ncnn4C3)cs2)c1 (centres undefined) | -10.85% |
| CCN(C(=O)CN1CCC(c2ccccc2)C1)C1CC1 (centres undefined) | 4.674% |
| Cn1nc(C#N)c2c1CN(C(=O)c1ccsc1)CCC2 | -3.731% |
| CCc1oc(C(=O)NC(C)c2ncn[nH]2)cc1CN1CCCC1 (centres undefined) | 82.75% |
| COc1ccc(C(=O)N2CC[C@H](CO)[C@H](O)C2)c(C)c1 | -8.532% |
| O=C1OCCN1CCOc1nc(-c2ccccc2Cl)no1 | -11.04% |
| CN(Cc1nc2c(cnn2C)c(=O)[nH]1)Cc1ccccc1Cl | -1.712% |
| Nc1ncncc1-c1noc([C@@H]2CCCN2CC2CC2)n1 | -1.832% |

| SMILES | Percent Effect |
| --- | --- |
| CCN(CC)S(=O)(=O)c1ccc(NC(=O)C(C)(C)C)cc1 | -6.648% |
| Cc1noc(C)c1CNC(=O)N1CCN(CC2CC2)CC1 | -3.03% |
| Cn1nc(CNC(=O)NCc2ccc(Cl)cc2)c2c1CCOC2 | -8.693% |
| Cc1sc2nc(C(F)(F)F)nc(N3CCN(S(C)(=O)=O)CC3)c2c1C | 0.8403% |
| Cc1nc(CN2CCCC2c2c(C)nn(C)c2Cl)no1 (centres undefined) | -6.071% |
| COCC(=O)Nc1ccc(C)cc1-c1nc(C2CC2)no1 | 104.3% |
| COc1cccc(OC2CN(C(=O)c3cc(CC(C)C)nn3C)C2)c1 | -45.28% |
| N[C@@H]1c2ccccc2C2(CCN(C(=O)c3ccc(Cl)cn3)CC2)[C@H]1O | 2.711% |
| O=C(Cn1nc2c(cc1=O)CCCC2)N[C@@H](Cc1ccccc1)C(=O)O | 3.393% |
| O=C(NCC1(O)COCCN(Cc2cccc(O)c2)C1)c1ccccn1 (centres undefined) | 141% |
| CCn1cc(CNC(C)c2noc(-c3ccc(Cl)cc3)n2)cn1 (centres undefined) | 5.108% |
| CCc1ccc(CNc2cc(N3CCCC3CO)ncn2)s1 (centres undefined) | 110.8% |
| CC(C)n1cc(C(=O)NCCCc2csc(N)n2)cn1 | -8.171% |
| Cc1nc(C2CCN(C(=O)COC(C)C)CC2)cc(N2CCOCC2)n1 | 30.46% |
| Cc1cnn(CCNCc2nccn2CC(F)(F)F)c1 | -5.156% |
| Cc1ccc(CC(=O)N2CCCC(c3nc(C)cs3)C2)cn1 (centres undefined) | -6.398% |
| CNS(=O)(=O)CCCNC(C)(C)c1nc(C)cs1 | 1.727% |
| CCOc1ccccc1OC1CCN(C(=O)c2ccc(=O)[nH]n2)CC1 | -11.25% |
| CCCS(=O)(=O)NC(=O)c1ccc(Br)o1 | -3.964% |
| Cc1cc(NC(=O)CN2CCn3c(nnc3C3CC3)C2)n(C)n1 | -5.451% |
| CC(C)CNC(=O)N1CCC2(CCCO2)C1 (centres undefined) | 14.05% |
